# From PubChem BioAssay
# Most compounds without a hit are left out; they make up all but 2.2% or so of the library.
# GLP1R inv ag – qHTS of GLP-1 Receptor Inverse Agonists (Inhibition Mode); Glucagon-like peptide 1 receptor (Homo sapiens), P43220; HEK293 GLP-1R CRE-luciferase, luminescence, 24 h; GLP-1R form is constitutively active; hit rate 1.6% among 410,000; Potency, µM (doses to about 38.3 µM), for inactives: at the highest dose activity change, negative = inhibition, actives largely listed as inhibitors; note: potency is the fitted concentration of half-maximal effect; % is set by controls: 0 for no effect and ±100 for the full control effect; nearly all actives have a fitted effect of over 55% in size
# Target sequence (P43220 whole entry, looked up): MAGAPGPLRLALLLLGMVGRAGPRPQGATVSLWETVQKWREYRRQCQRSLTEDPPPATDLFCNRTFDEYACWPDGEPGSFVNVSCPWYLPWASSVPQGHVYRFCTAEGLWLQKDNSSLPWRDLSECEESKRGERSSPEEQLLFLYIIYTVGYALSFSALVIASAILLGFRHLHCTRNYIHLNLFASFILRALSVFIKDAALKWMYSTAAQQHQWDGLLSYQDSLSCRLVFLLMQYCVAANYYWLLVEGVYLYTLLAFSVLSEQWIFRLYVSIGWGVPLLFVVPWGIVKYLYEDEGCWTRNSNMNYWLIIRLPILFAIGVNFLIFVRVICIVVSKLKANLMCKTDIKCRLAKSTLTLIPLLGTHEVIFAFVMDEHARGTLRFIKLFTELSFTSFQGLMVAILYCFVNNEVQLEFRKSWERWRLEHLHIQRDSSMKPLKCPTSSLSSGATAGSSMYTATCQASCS
#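 Constitutively active GLP-1R drives a cAMP-responsive luciferase in stably transfected HEK293 cells; test compounds are added after overnight (12 h) attachment and left 24 hr, and signal loss in luminescence marks inhibition.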
# GLP1R cytotox – qHTS of GLP-1 Receptor Inverse Agonists: Cytotox Screen | HEK293 cAMP-luciferase reporter cells, luminescence, 24 h | Potency, µM (top dose mostly 38.3 µM), for inactives: at the highest dose activity change, negative = inhibition, most hits filed as inhibitors | hit rate 0.13% among 410,000 | AID 624418, 2012;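 note: loss of luciferase light is scored as toxicity; potency is the fitted concentration of half-maximal effect; % is set by controls: 0 for no effect and ±100 for the full control effect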
#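 Cells in DMEM/10% Nu serum/1% pen-strep, 1536-well format. Pre-incubated 12 h, dosed with 23 nL compound, incubated a further 24 h. Luciferase detection, 12 min at room temp, luminescence.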
# uPA surface inh – qHTS for Inhibitors of Cell Surface uPA Generation | cell surface uPA generation assay, qHTS | Potency, µM (titrated, usually from 38.3 µM), for inactives: top-dose activity change, negative = inhibition, hits mostly inhibitors | hit rate 0.31% among 330,000 | AID 540303, 2011; active = well fitted inhibition curve with a large enough effect; inconclusive = small, poorly fitted or top-dose-only effect; inactive = no such curve, though single readings can be large or run the other way; tested in mouse RAW 264.7 cells; note: potency is the fitted concentration of half-maximal effect; % is set by controls: 0 for no effect and ±100 for the full control effect; nearly all actives have a fitted effect of over 55% in size
# Mm-Cpn inhibitor – Inhibitors of TCP-1 ring complex (TRiC) of Methanococcus maripaludis (MmCpn): qHTS | Chaperonin Mm-Cpn (Methanococcus maripaludis) | purified Mm-Cpn ATPase, ADP Transcreener TR-FRET | Potency, µM (titrated, usually from 76.9 µM), inactives show at the highest dose activity, negative = inhibition, actives largely listed as inhibitors | hit rate 0.031% among 330,000 | AID 504842, 2011; note: potency is the fitted concentration of half-maximal effect; % is set by controls: 0 for no effect and ±100 for the full control effect; nearly all actives have a fitted effect of over 80% in size
#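 ATPase turnover read by TR-FRET ADP competition (Eu cryptate antibody/ADP-d2, 665/590 nm): 10uM ATP final, 25nM Mm-CPN final, 30 min 37degC after 10-min compound preincubation, pH 7.4 Tris/KCl/MgCl2/DTT buffer.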
# GLP1R ag – qHTS of GLP-1 Receptor Agonists; HEK293 GLP-1R CRE-luciferase, luminescence, 4-6 h; cells express a hypersensitive GLP-1R form; Potency, µM (series often up to 45.6 µM), for the others: at the highest dose activation, usual class: activators; Glucagon-like peptide 1 receptor (Homo sapiens), P43220; hit rate 0.007% among 380,000; AID 624172, 2012; note: potency is the fitted concentration of half-maximal effect; % of control where 0% means no effect
# CCT modulator – High-Throughput Screening for Modulators of Cytosolic Chaperonin Activity; purified chaperonin ATPase assay, HTRF ADP detection, 30 min; activity change, % (test concentration not listed), hits read low; hit rate 0.3% among 360,000; AID 651819, 2012; in the data active = activity change below about -30%; note: % is set by controls: 0 for no effect and ±100 for the full control effect
#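 TRiC (40 or 20 nM final, by batch activity) in 30 mM Tris pH 7.4, 100 mM KCl, 5 mM MgCl2, 1 mM DTT was treated with compound at 76 uM single dose, then 10 uM ATP, 30 min at 37 °C. ADP was read by HTRF Transcreener.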
# Starred values were filed as active, the others as inactive; ? = inconclusive; nt = no result shown. Unless noted, calls come from the whole dose curve; as a rule, active = well fitted curve in the direction sought with a large enough effect; inconclusive = small, poorly fitted or top-dose-only effect, or another doubt; inactive = no such curve, though single readings can be large; an effect the other way counts as inactive or inconclusive.
SMILES,GLP1R inv ag,GLP1R cytotox,uPA surface inh,Mm-Cpn inhibitor,GLP1R ag,CCT modulator
CCCCOC(=O)c1ccc(NS(=O)(=O)c2c(C)nc3scc(C)n3c2=O)cc1,-4%,-4%,nt,nt,nt,nt
COc1ccc(N(C(=O)C(C)C)S(=O)(=O)c2ccc3ccccc3c2)cc1,?,5%,1.8µM*,-1%,-6%,2
CC1(C)Cc2cccc(OCC(=O)N3CCN(c4ccccc4F)CC3)c2O1,?,9%,3%,-1%,12%,1
Cc1ccc(-c2cc(=O)c3cc(C)ccc3[nH]2)cc1,3.2µM*,-38%,1.1µM*,-1%,-10%,0
CC(C)(C)OC(=O)NCCCCCc1nnc(SCc2c(F)cccc2Cl)o1,10µM*,-2%,4%,0%,14%,1
Cc1cccc(N2CCN(CC(=O)Nc3ccc(S(=O)(=O)N4CCOCC4)cc3)CC2)c1C,11µM*,1%,-17%,1%,-4%,0
Cc1cc(NC(=O)CON=C(N)CC(=O)Nc2ccccc2Cl)ccc1Br,10µM*,-3%,3%,1%,4%,1
Cc1ccc2nc(-c3ccc(SCC(=O)O)nc3)[nH]c2c1,-14%,25%,-8%,-5%,-8%,-1
CCCN(CCC)C(=O)Cn1c(SCc2cccc(F)c2)nc2cccnc21,0%,1%,nt,nt,nt,nt
CC1CC(C)CN(S(=O)(=O)c2ccc(C(C)(C)C)cc2)C1 (stereo not drawn),2µM*,4%,8%,1%,8%,-2
O=C(O)CC(CC(=O)Nc1ccc(-n2ccc(C(F)(F)F)n2)cc1)c1ccccc1 (stereo not drawn),-6%,0%,4%,1%,1%,-3
CCOC(=O)c1c(NC(=O)c2cccs2)sc2c1CCC2,10%,-4%,12%,?,-3%,-33*
CCC(=O)c1ccccc1OCCCN1CCC(Cc2ccccc2)CC1,7.9µM*,?,-7%,0%,8%,0
COC(=O)CNC(c1ccccc1Cl)c1cc(Br)ccc1NS(=O)(=O)c1ccc(C)cc1 (stereo not drawn),3.5µM*,3%,-15%,1%,-18%,-3
CC1CCc2c(sc(NC(=O)c3cc4nc(-c5ccc(Cl)cc5)cc(C(F)(F)F)n4n3)c2C#N)C1 (stereo not drawn),-5%,3%,nt,nt,nt,nt
O=C1[C@@H]2Cc3c([nH]c4ccccc34)C(c3cccc(Br)c3)N2C(=O)CN1C1CCN(Cc2ccccc2)CC1 (stereo partly drawn),3.2µM*,?,-6%,1%,4%,-1
CCc1ccc(NC(=O)Cn2c(=O)n(CC3CCCO3)c(=O)c3cc(OC)c(OC)cc32)cc1 (stereo not drawn),-5%,-2%,nt,nt,-1%,nt
CCOc1ccccc1NC(=O)CSc1nc2cc(OC)c(OC)cc2c2nc(CCn3c(C)nc4ccccc43)nn12,5%,13%,nt,nt,nt,nt
Cn1ncc2c(NCc3ccc(Cl)cc3)ncnc21,-16%,-5%,nt,nt,nt,nt
CC1=CC(c2ccccc2)n2ncnc2N1 (stereo not drawn),20%,5%,-5%,nt,-3%,-2
Cc1onc(-c2c(F)cccc2Cl)c1C(=O)OCC(=O)c1c[nH]c2ccccc12,8.9µM*,-1%,7%,-11%,9%,-2
Cc1ccc(NC(=O)c2cc(CN3CCOCC3)on2)cc1Cl,30%,1%,nt,nt,nt,nt
O=C(Cn1c(SCCOc2ccccc2Cl)nc2ccccc21)N1CCCCC1,?,-14%,nt,nt,nt,nt
Cc1ccc(CNC(=O)CCCN2C(=O)COc3ccc(C)cc32)cc1,-12%,-3%,nt,nt,nt,nt
Cc1cccc(-n2cc(-c3ccccc3)c3c(NC4CCCC4)ncnc32)c1,?,2%,nt,nt,nt,nt
COC(=O)N/N=C/c1cn(Cc2ccccc2F)c2ccccc12,?,1%,-4%,1%,5%,-3
Cc1cc(-c2nnc(SCC(=O)N3C(C)CCCC3C)o2)no1 (stereo not drawn),16%,10%,-8%,1%,-9%,0
O=C(Nc1ccccc1Sc1ccccc1)c1ccc(F)cc1,5µM*,27%,9%,1%,20%,0
